In the library only some 8.8% were active in any assay of this set; here they are far more common.
HT1080NT lethal – kills 2HG-producing HT-1080-NT fibrosarcoma cells; HT-1080-NT fibrosarcoma viability, CellTiter-Glo ATP luminescence, 48 h; Potency, µM (series often up to 46.1 µM), without a hit: at the highest dose activity, negative = less viability, hits mostly cytotoxic; 360,000 tested, 1.6% active;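 also: NT is the 2HG producing partner of a matched IDH1 knockdown line; potency is read from the fitted curve at half-maximal effect; 0% = DMSO-treated cells and -100% = media-only wells without cells; nearly all actives have a fitted effect of over 55% in size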
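A 48-hour cytotoxicity screen used HT-1080-NT cells plated 2 hours before compound delivery. ATP-based CellTiter-Glo luminescence measured viability, normalized to DMSO and no-cell controls.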
KB-V1 cytotox – kills drug-selected multidrug resistant KB-V1 cells. Potency, µM (highest dose often 46.1 µM), most hits filed as cytotoxic. 400,000 tested, 3.4% active. KB-V1 MDR cells viability, CellTiter-Glo, 72 h; also: potency is read from the fitted curve at half-maximal effect; nearly all actives have a fitted effect of over 60% in size
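Potencies derive from concentration-effect curves fitted to normalized luminescence (CellTiter-Glo) of KB-V1 cells treated for 72 h at 37 degrees C in phenol-red-free DMEM containing 10% FBS.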
HT1080 IDH1KD tx – toxicity to HT-1080 IDH1 knockdown cells (counter line); HT-1080 IDH1 knockdown viability, ATP luminescence, 48 h; Potency, µM (top dose mostly 46.1 µM), for the others: top-dose activity, negative = toxicity, hits mostly cytotoxic; 360,000 tested, 2% active;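 also: potency is read from the fitted curve at half-maximal effect; 0% = DMSO wells and -100% = cell-free medium wells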
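Viability of IDH1-knockdown HT-1080 fibrosarcoma cells was assessed by CellTiter-Glo after 48 h at 37 °C with titrated compound; concentration-effect curves were classified by fit quality and response size.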
IL-1B inflam inh – inhibitors of inflammasome signaling (IL-1 beta secretion). THP-1 LPS/ATP IL-1B secretion, AlphaLISA, 16 h; stronger effect = lower value. activity change, % at 57.5 µM. 360,000 tested, 4.7% active; in the data active = activity change below about -50%; inconclusive = mostly about -30% to -49%
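Secreted IL-1B measured by AlphaLISA bead assay after 16 h compound exposure of THP-1 cells; compounds (final up to 57.5 uM) added 1 h before LPS (250 ng/mL) and ATP (1.25 mM) stimulation; lower signal means less secretion.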
KB-3-1 cytotox – KB-3-1 parental cell cytotoxicity. Potency, µM (titrated, usually from 46.1 µM), hits mostly cytotoxic. KB-3-1 viability, CellTiter-Glo ATP luminescence, 72 h. AID 1347075. 400,000 tested, 1.4% active; also: potency is read from the fitted curve at half-maximal effect; nearly all actives have a fitted effect of over 60% in size
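Screening of KB-3-1 cells (DMEM, 10% FBS, phenol-red free) ran from lowest to highest compound concentration; after 72 h at 37 °C viability was read luminescently and curves fitted.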
An asterisk follows results filed as active; ! = repeats disagree. Unless noted, calls follow the shape of the dose curve; as a rule, active = well fitted curve in the direction sought with a large enough effect; inconclusive = small, poorly fitted or top-dose-only effect, or another doubt; inactive = no such curve, though single readings can be large; an effect the other way counts as inactive or inconclusive. Unless noted, % is scaled to controls: 0 for no effect and ±100 for the full control effect.

For Cc1cccc(NC(=O)Nc2ccc(C#N)cc2)n1 the results were HT1080NT lethal -7.0%, KB-V1 cytotox inconclusive, HT1080 IDH1KD tx -3.2%, IL-1B inflam inh -84.6* and KB-3-1 cytotox inconclusive.
For COc1cccc(-c2cc(C(F)(F)F)nc(NCc3ccco3)n2)c1 the results were HT1080NT lethal 15.9%, KB-V1 cytotox inconclusive, HT1080 IDH1KD tx 1.7%, IL-1B inflam inh 5.4 and KB-3-1 cytotox inactive.
Cc1c(CCOC(=O)C23CC4(C)CC(C)(CC(C)(C4)C2)C3)sc[n+]1CC(=O)c1ccccc1 was read as HT1080NT lethal inconclusive, KB-V1 cytotox inconclusive, HT1080 IDH1KD tx inconclusive, IL-1B inflam inh -192.3* and KB-3-1 cytotox inconclusive.
Cc1ccccc1S(=O)(=O)NC(=O)C1(C)CCN1C(=O)COc1ccc(Cl)cc1 (stereo not drawn) was read as HT1080NT lethal 23.1%, KB-V1 cytotox inactive, HT1080 IDH1KD tx 9.8%, IL-1B inflam inh 9.6 and KB-3-1 cytotox inactive.
Screening CC(=O)Nc1ccc(Nc2nc(-c3sc(NC(C)=O)nc3C)cs2)cc1 returned HT1080NT lethal -0.2%, KB-V1 cytotox inactive, HT1080 IDH1KD tx -27.0%, IL-1B inflam inh -95.3* and KB-3-1 cytotox inconclusive.
For COc1ccccc1C(=O)Nc1ccc(C(=O)/C=C/c2cccs2)cc1 the results were HT1080NT lethal -21.8%, KB-V1 cytotox 23.1µM*, HT1080 IDH1KD tx -18.5%, IL-1B inflam inh inconclusive and KB-3-1 cytotox inactive.
For Cc1ccc(NC(=S)NNc2ncc(C(F)(F)F)cc2Cl)cc1 the results were HT1080NT lethal inconclusive, KB-V1 cytotox inactive, HT1080 IDH1KD tx inconclusive, IL-1B inflam inh -15.8 and KB-3-1 cytotox inconclusive.
For CCCCOC(=O)c1ccc(OC(=O)c2sc3ncn(Cc4ccccc4Cl)c(=O)c3c2C)cc1 the results were KB-V1 cytotox inactive and KB-3-1 cytotox inconclusive.
`CCC(C)Nc1ccc(NC(C)CC)cc1` (stereo not drawn) gave HT1080NT lethal 3.66µM*, KB-V1 cytotox inconclusive, HT1080 IDH1KD tx 9.2µM*, IL-1B inflam inh inconclusive and KB-3-1 cytotox inconclusive.
COC(=O)c1ccc(NC(=O)c2nc(SCc3ccccc3F)ncc2Cl)cc1 was read as KB-V1 cytotox inactive and KB-3-1 cytotox inactive.
Cc1cc(C)cc(-n2c(N)c(C(=O)Nc3c(C)n(C)n(-c4ccccc4)c3=O)c3nc4ccccc4nc32)c1 was read as HT1080NT lethal -14.2%, KB-V1 cytotox inconclusive, HT1080 IDH1KD tx inconclusive, IL-1B inflam inh -13.4 and KB-3-1 cytotox inactive.
`c1ccc(-c2csc(=Nc3cccnc3)n2CC2CCCO2)cc1` (stereo not drawn) gave HT1080NT lethal -1.6%, KB-V1 cytotox inconclusive, HT1080 IDH1KD tx 0.3%, IL-1B inflam inh 11.0 and KB-3-1 cytotox inactive.
`CC(=O)Oc1ccc(C(=O)Nc2cc(NC(=O)c3ccc(OC(C)=O)cc3)cc(C(=O)NC(C)(C)C)c2)cc1` gave HT1080NT lethal -24.4%, KB-V1 cytotox inactive, HT1080 IDH1KD tx -26.0%, IL-1B inflam inh -63.7* and KB-3-1 cytotox inconclusive.
`COc1ccc2cc(C3(C)NC(=O)N(CC(=O)NCCC4=CCCCC4)C3=O)ccc2c1` (stereo not drawn) gave HT1080NT lethal -12.0%, KB-V1 cytotox 16.4µM*, HT1080 IDH1KD tx -11.0%, IL-1B inflam inh 9.5 and KB-3-1 cytotox inactive.
For CN(C)c1cc[n+](CC(=O)c2ccc(OC(F)F)cc2)cc1 the results were HT1080NT lethal inconclusive, KB-V1 cytotox inactive, HT1080 IDH1KD tx -1.5%, IL-1B inflam inh 35.5 and KB-3-1 cytotox 18.4µM*.
Screening COC(=O)c1cc(NC(=O)Cn2nc(-c3ccccc3)c3c(c2=O)CCCC3)cc(C(=O)OC)c1 returned KB-V1 cytotox inactive and KB-3-1 cytotox inactive.
For CCOc1ccccc1NC(=O)Nc1ccc(Br)cc1C the results were HT1080NT lethal 2.4%, KB-V1 cytotox inactive, HT1080 IDH1KD tx 4.1%, IL-1B inflam inh -23.8 and KB-3-1 cytotox inactive.
For COc1ccc(N2C3=C(C(=O)CC(C)(C)C3)C(c3ccccc3OC)C3=C2CC(C)(C)CC3=O)cc1 the results were HT1080NT lethal -6.8%, KB-V1 cytotox inconclusive, HT1080 IDH1KD tx -11.3%, IL-1B inflam inh -85.5* and KB-3-1 cytotox inactive.
Screening COc1ccc(-c2nn3c(-c4cccc(C)c4)nnc3s2)cc1OC returned HT1080NT lethal -15.4%, KB-V1 cytotox 16.4µM*, HT1080 IDH1KD tx -5.5%, IL-1B inflam inh -4.4 and KB-3-1 cytotox inactive.
COc1ccc(COc2ccsc2C(=O)Nc2ccc(Cl)cc2)cc1 was read as HT1080NT lethal inconclusive, KB-V1 cytotox 9.2µM*, HT1080 IDH1KD tx inconclusive, IL-1B inflam inh 48.3 and KB-3-1 cytotox inactive.
COC(=O)c1ccc(OCC2c3cc(OC)c(OC)cc3CCN2C(=O)c2ccco2)cc1 (stereo not drawn) was read as HT1080NT lethal -28.8%, KB-V1 cytotox 6.51µM*, HT1080 IDH1KD tx inconclusive, IL-1B inflam inh -52.6* and KB-3-1 cytotox inactive.
For CC(C)c1cc(C(=O)OCC(=O)NC(=O)NCc2ccco2)c(O)c(C(C)C)c1 the results were HT1080NT lethal 23.1µM*, KB-V1 cytotox inconclusive, HT1080 IDH1KD tx 25.9µM*, IL-1B inflam inh -86.2* and KB-3-1 cytotox inconclusive.
For O=C(Nc1ccccc1N1CCN(C(=O)c2ccccc2)CC1)c1cc(Br)ccc1Cl the results were HT1080NT lethal -15.3%, KB-V1 cytotox 23.1µM*, HT1080 IDH1KD tx -22.9%, IL-1B inflam inh -28.7 and KB-3-1 cytotox inconclusive.
For CCn1c(=O)cc(SCC(=O)N2CCN(c3ccccn3)CC2)c2ccccc21 the results were HT1080NT lethal -1.2%, KB-V1 cytotox inconclusive, HT1080 IDH1KD tx -3.9%, IL-1B inflam inh -14.4 and KB-3-1 cytotox inactive.
`Cc1ccc(C2CC2c2n[nH]c(=S)n2-c2ccc(C)cc2)cc1` (stereo not drawn) gave HT1080NT lethal -23.3%, KB-V1 cytotox inactive, HT1080 IDH1KD tx -0.3%, IL-1B inflam inh 21.4 and KB-3-1 cytotox inactive.
For CCOc1ccc(-c2nc(CSCC(=O)N3CCN(c4ccc(F)cc4)CC3)c(C)o2)cc1 the results were KB-V1 cytotox inactive and KB-3-1 cytotox inactive.
For CC(=O)c1c(C)oc2ccc(N(C(=O)Oc3ccccc3)S(=O)(=O)c3ccc(C(C)(C)C)cc3)cc12 the results were KB-V1 cytotox inactive and KB-3-1 cytotox inconclusive.
Cc1cc2n(c(=O)c1C#N)CCCN2c1cccc(Cl)c1 was read as HT1080NT lethal 8.8%, KB-V1 cytotox 13µM*, HT1080 IDH1KD tx 10.6%, IL-1B inflam inh -4.9 and KB-3-1 cytotox inactive.

Screening data from PubChem.
